RORgamma inh: inhibitors of mouse ROR gamma transcriptional activity | P51450 | Drosophila S2 Gal4-RORgamma UAS-luciferase reporter, 20 h | Potency, µM (titrated, usually from 53.6 µM), actives largely listed as inhibitors | 310,000 compounds, 5.4% hits | AID 2551; note: nearly all actives have a fitted effect of over 60% in size
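Compounds are pin-transferred onto Drosophila Schneider cells expressing a copper-inducible Gal4–ROR gamma transactivation domain fusion. After 1 hr, copper sulfate is added to 700 uM final; luciferase is read 20 hr later.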
Gal4-VP16 FLuc: counter-screen for ROR gamma inhibitors: Gal4-VP16 reporter. 310,000 compounds, 3.5% hits. Potency, µM (top dose mostly 53.6 µM), usual class: inhibitors. Drosophila S2 Gal4-VP16 UAS-luciferase, luminescence, 20 h;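 note: Gal4-VP16 expression switched on by copper sulfate through the metallothionein promoter; nearly all actives have a fitted effect of over 50% in size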
DT40 TDP1 CPT: growth inhibition of DT40 Tdp1-/-;hTDP1 cells with camptothecin (screen for TDP1 inhibitors); chicken DT40 Tdp1-/-;hTDP1 cells + 20 nM CPT, ATP luminescence, 48 h; Potency, µM (titrated, usually from 46.2 µM), actives largely listed as inhibitors; 420,000 compounds, 12% hits; AID 686979; note: nearly all actives have a fitted effect of over 55% in size
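Cell growth measured by CellTiter-Glo luminescence after a minimum 48 h, 37 C compound exposure with 20 nM CPT in Tdp1-knockout DT40 cells stably expressing hTDP1, seeded 400/well; qHTS titration format.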
TDP1 block: blocks human tyrosyl-DNA phosphodiesterase 1; Potency, µM (highest dose often 130 µM), actives largely listed as inhibitors; AID 485290; Q9NUW8; recombinant TDP1, AlphaScreen DNA substrate cleavage; 350,000 compounds, 0.28% hits; note: nearly all actives have a fitted effect of over 40% in size
Target sequence (Q9NUW8 whole entry, looked up): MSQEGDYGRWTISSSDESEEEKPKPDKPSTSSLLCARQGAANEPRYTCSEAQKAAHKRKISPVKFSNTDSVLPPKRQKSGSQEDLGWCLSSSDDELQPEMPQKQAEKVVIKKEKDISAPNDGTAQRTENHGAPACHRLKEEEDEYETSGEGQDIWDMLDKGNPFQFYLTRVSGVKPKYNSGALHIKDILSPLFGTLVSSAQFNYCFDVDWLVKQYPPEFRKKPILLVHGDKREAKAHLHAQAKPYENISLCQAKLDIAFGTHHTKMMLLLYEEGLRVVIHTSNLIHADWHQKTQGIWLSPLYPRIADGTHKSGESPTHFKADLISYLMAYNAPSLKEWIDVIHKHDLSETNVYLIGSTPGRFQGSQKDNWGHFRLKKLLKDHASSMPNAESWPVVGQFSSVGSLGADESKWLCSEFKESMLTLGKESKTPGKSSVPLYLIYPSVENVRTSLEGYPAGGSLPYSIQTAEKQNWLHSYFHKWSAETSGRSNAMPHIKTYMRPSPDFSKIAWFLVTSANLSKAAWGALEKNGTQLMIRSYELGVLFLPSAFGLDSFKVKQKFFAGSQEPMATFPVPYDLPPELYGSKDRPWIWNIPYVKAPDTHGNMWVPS
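AlphaScreen read-out: signal falls as enzyme removes the 3' tyrosine-FITC from a 5'-biotinylated DNA oligo (15 nM, 5 min, RT). Enzyme was E. coli-made recombinant Tdp1 at 1 nM, exposed to compound for 15 min beforehand; beads 10 ug/ml, 10 min.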
DT40 TDP1 no CPT: qHTS for Inhibitors of human tyrosyl-DNA phosphodiesterase 1 (TDP1): qHTS in cells in absence of CPT | DT40 Tdp1-/- hTDP1 cells, no CPT, ATP luminescence, 48 h | Potency, µM (top dose mostly 46.2 µM), actives largely listed as inhibitors | 420,000 compounds, 15% hits | AID 686978, 2013; note: nearly all actives have a fitted effect of over 55% in size
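Compound effects on proliferation are scored in DT40 Tdp1-/-;hTDP1 cells in the absence of CPT. ATP levels (CellTiter-Glo luminescence) are recorded after a ≥48 hr, 37 °C incubation.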
Hits are given with their value; 0 = inactive; ? = inconclusive; - = not tested or not shown; ! = repeats disagree; [ ] = remark or other dose. Only some compounds are listed: those with a hit (about 19% of all), similar ones and a draw of the others. Calls come from the whole dose curve; as a rule, active = well fitted curve in the direction sought with a large enough effect; inconclusive = small, poorly fitted or top-dose-only effect, or another doubt; inactive = no such curve, though single readings can be large; an effect the other way counts as inactive or inconclusive.

SMILES | RORgamma inh | Gal4-VP16 FLuc | DT40 TDP1 CPT | TDP1 block | DT40 TDP1 no CPT
CCOc1ccc(CCNC(=O)CS(=O)(=O)Cc2nc(-c3cccc(OC)c3)oc2C)cc1 | 0 | 0 | ? | 0 | 0
O=C(Nc1ccc(O)c(-c2nc3ccccc3o2)c1)C1(c2ccc(Br)cc2)CCCC1 | 6.31µM | 5.62µM | ? | 0 | 13µM
NC1=Nc2cccc3cccc1c23 | ? | 0 | ? | 0 | 16µM
CCc1nc2c(OCc3ccc(F)c(F)c3)cccn2c1N(C)C(=O)C1CC1 | - | - | 20.6µM | - | ?
COC(=O)c1c(NC(C)=O)sc2c1CCCC2 | 0 | 0 | 0 | 0 | ?
COc1ccc(C(CNC(=O)c2ccc(-c3ccccc3Cl)o2)N2CCCC2)cc1 (configuration not stated) | - | - | 5.17µM | - | 4.11µM
Cc1ccc(S(=O)(=O)N(Cc2cc3ccc(C)cc3[nH]c2=O)c2ccccc2)cc1 | 0 | 0 | ? | - | ?
CC1CCCC(C)N1CC(O)COc1c(F)cc(Br)cc1F (configuration not stated) | ? | 0 | ? | 0 | ?
COc1ccc(C[C@@H]2CN3C(=NC[C@@H]3C)N2C[C@H](C)NC(=O)c2ccc(C)c(Br)c2)cc1 | 0 | 0 | 18µM | 0 | 15µM
O=C(C1=C[C@@H](c2coc3ccccc3c2=O)C[C@@H](OCc2ccc(CO)cc2)O1)N1CCN(Cc2ccccc2)CC1 | 0 | 0 | 18µM | 0 | ?
COc1cc(S(=O)(=O)NCc2ccncc2)ccc1Br | 0 | 7.08µM | 8.2µM | 0 | 9.2µM
CCOc1ccc(CC2S/C(=N/c3ccccn3)NC2=O)cc1 (configuration not stated) | 3.16µM | 5.01µM | 0 | 0 | ?
CCC1CCCCN1C(=O)c1cc(COc2ccc3ncccc3c2)on1 (configuration not stated) | ? | 2.8µM | 1.8µM | - | 1µM
Cc1ccc2nc(/C(C#N)=C\c3ccc(N4CCOCC4)o3)[nH]c2c1 | ? | 0 | 13µM | 0 | 21µM
O=c1c2c(-c3cccs3)csc2ncn1-n1cccc1 | 0 | 0 | 0 | 0 | 0
COc1ccccc1NC(=O)Cn1c(SCC(=O)NCc2ccccc2)nc2ccccc21 | - | - | 0 | 0 | ?
CCc1c(C(=O)NCCc2cccc(C)c2)[nH]c(C)c1C(C)=O | 0 | 0 | 16µM | - | 10µM
Cc1ccc(-c2csc3ncnc(-n4nnc5ccccc54)c23)cc1C | 0 | 0 | 21µM | 0 | ?
C[C@@H]1CN([C@H](C)CO)S(=O)(=O)c2ccc(Br)cc2O[C@@H]1CN(C)Cc1ccc(C(=O)O)cc1 | - | - | 0 | - | 0
CCOC(=O)N1CCN(S(=O)(=O)c2ccc(C(=O)Nc3nnc(C4CC4)o3)cc2)CC1 | 1.78µM | 3.16µM | 0 | 0 | ?
O=C(N/N=C/c1cc(Br)ccc1O)C(c1ccncc1)N1CCOCC1 (configuration not stated) | 5µM | 16µM | 4.1µM | 0 | 8.2µM
O=C(Nc1ccc(Br)cc1)C(c1ccccc1)c1ccccc1 | 0 | 0 | 0 | 0 | ?
CCCCNC(=O)C(C)N(CCN(C)C)C(=O)CCCN1C(=O)NC(c2ccc([N+](=O)[O-])cc2)C(C(=O)OCc2ccccc2)=C1C (configuration not stated) | - | - | 18µM | 0 | 23µM
Cc1nc2cc(-c3cccc(F)c3)nn2c(C)c1CCC(=O)NC(C)c1ccc2c(c1)OCCO2 (configuration not stated) | ? | 0 | 16µM | 0 | ?
CCN1CCC[C@H]1CNC(=O)c1c(OC)ccc(Br)c1OC | 0 | 0 | 33µM! | 0 | 30µM!
SMILES | RORgamma inh | Gal4-VP16 FLuc | DT40 TDP1 CPT | TDP1 block | DT40 TDP1 no CPT
COc1ccccc1-n1cc(CN2CCCC(CO)(Cc3cccc(Cl)c3)C2)cn1 (configuration not stated) | 0 | 0 | ? | 0 | 23µM
Fc1ccc(-c2nnc(-c3ccc(Cl)cc3Cl)o2)cc1 | 14µM | 10µM | 0 | 0 | 0
Cc1ccc(-n2nc(C(=O)Nc3ccc(C)c(F)c3)c(=O)n(C)c2=O)cc1 | - | - | 0 | 0 | 0
O=C(c1cccc(F)c1)N1CCC2(CC1)CCN(c1ccncc1)CC2 | 0 | 0 | 7.31µM | - | 18.4µM
Cc1ncc(CN2CCCC(C(=O)Nc3ccc(-c4ccco4)cc3)C2)n1C (configuration not stated) | 0 | 0 | ? | 0 | 21µM
CCOC(=O)c1cn(CC(=O)Nc2cccc(F)c2)nn1 | 0 | 0 | 0 | 0 | 0
COc1ccccc1/C=N/NC(=O)c1ccc(N(C)S(=O)(=O)c2ccccc2)cc1 | 0 | 0 | 0 | 0 | 0
CC(C)(C)OC(=O)C[C@H]1C/C=C\C[C@H](CC(=O)N(CCO)Cc2ccccc2)C(=O)N2CCC[C@H]2COC1=O | - | - | 26µM | 0 | ?
COc1ccccc1N1CCN(C(c2ccccc2Cl)c2nnnn2C(C)(C)C)CC1 (configuration not stated) | ? | ? | ? | 0 | ?
c1ccc(-c2nccc(-c3ccco3)n2)nc1 | 12.6µM | 0 | ? | 0 | ?
Cc1onc(-c2ccccc2Cl)c1C(=O)NC(C)c1ccccc1 (configuration not stated) | 0 | 0 | 0 | 0 | 0
COCCCn1c(=S)[nH]c2c(sc3ccccc32)c1=O | 1.26µM | ? | 0 | 0 | 0
O=c1ccc(-c2ccccc2)nn1Cc1c(F)cccc1Cl | - | - | 18.4µM | 0 | ?
O=C(COC(=O)c1cc(S(=O)(=O)N2CCOCC2)ccc1O)NCc1ccc2c(c1)OCO2 | - | - | 0 | 0 | 0
Cc1ccc(C)c(NC(=S)N/N=C/C(C)c2ccccc2)c1 (configuration not stated) | 0.56µM | 7.1µM | ? | 0 | ?
Cc1ccc2nc(-c3ccccc3)c(NC(=O)c3ccco3)n2c1 | 0 | 0 | 0 | 0 | 0
COc1cc(C(=O)NC(=S)NCc2ccncc2)cc(OC)c1OC | - | - | ? | - | 21µM
Cc1ccccc1NC(=O)c1c(NC(=O)c2cccs2)sc2c1CCC(C)C2 (configuration not stated) | - | - | 0 | 0[12.3 µM] | ?
CCCCn1nc(NC(=O)c2cccs2)c2cc3cc(OC)ccc3nc21 | ? | 0 | 18µM | - | 23µM
Cc1cccc(NC(=O)c2ccc(C3SCC(=O)N3CCc3ccccc3)cc2)c1 (configuration not stated) | ? | ? | ? | 0 | ?
CCN(Cc1ccccc1)C(=O)Cn1c(=O)oc2cc(S(=O)(=O)N3CCCCCC3)ccc21 | - | - | 16µM | 0 | 15µM
COc1cccc(CC2(CO)CCCN(Cc3ccccc3-c3ccco3)C2)c1 (configuration not stated) | ? | 0 | ? | 0 | ?
CCN(CC)c1ccc(NC(=O)Nc2ccccc2)cc1 | ? | 0 | 0 | - | ?
CCCCCCCCOC(=O)C[N+](C)(C)C/C=C(/C)Cl | 0 | ? | 16.4µM | 0 | 10.3µM
Fc1ccc(-c2nc3ccc(Br)cn3c2Cc2cccc(F)c2)cc1 | - | - | 0 | - | ?
COc1ccc2ccc3c(c2c1)N=C[C@]1(O3)N(C)c2ccccc2C1(C)C | 13µM | ? | 18µM | 0 | 10µM
COc1ccc(-c2cc3ccccc3oc2=O)cc1NC(=O)c1ccc([N+](=O)[O-])o1 | 0 | 0 | 21µM | 0 | 15µM
COc1cccc(Cn2c3ccc(NC(=O)Cc4cc(OC)ccc4OC)cc3c(=O)n2C)c1 | - | - | 11.6µM | - | 20.6µM
CCOc1ccc(C2=C(C=Nc3c(C)n(C)n(-c4ccccc4)c3=O)C(c3ccc(F)cc3)c3ccccc3O2)cc1 (configuration not stated) | 0 | 0 | 23.1µM | 0 | ?
COc1ccc(Cn2cc(CN3CC(N4CCCCC4)CS3(=O)=O)nn2)cc1 (configuration not stated) | - | - | 0 | - | 0

Compound activity (PubChem)
